According to article PMC5540273 (PLoS ONE, 2017):

How the values were obtained:
Settings in all cases: concentration: 1 μM, replicates: in singlicate; n = 1
DMPK = system: DMPK
DRAK1 = system: T1, DRAK1
T1 construct: gene STK17A

DRAK2 = system: T2, DRAK2
T2 construct: gene STK17B

DYRK1A = system: DYRK1A
DYRK1B = system: DYRK1B
DYRK2 = system: DYRK2
EGFR = system: EGFR
EIF2AK1 = system: EIF2AK1
EPHA1 = system: EPHA1
EPHA2 = system: EPHA2
EPHA3 = system: EPHA3
EPHA4 = system: EPHA4
EPHA5 = system: EPHA5
EPHA6 = system: EPHA6
EPHA7 = system: EPHA7
EPHA8 = system: EPHA8
EPHB1 = system: EPHB1
EPHB2 = system: EPHB2
EPHB3 = system: EPHB3
EPHB4 = system: EPHB4
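Further: KINOMEscan kinase panel screen.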

Row | Structure (SMILES) | %Inh (DMPK) | %Inh (DRAK1) | %Inh (DRAK2) | %Inh (DYRK1A) | %Inh (DYRK1B) | %Inh (DYRK2) | %Inh (EGFR) | %Inh (EIF2AK1) | %Inh (EPHA1) | %Inh (EPHA2) | %Inh (EPHA3) | %Inh (EPHA4) | %Inh (EPHA5) | %Inh (EPHA6) | %Inh (EPHA7) | %Inh (EPHA8) | %Inh (EPHB1) | %Inh (EPHB2) | %Inh (EPHB3) | %Inh (EPHB4)
1 | O=c1cc(N2CCOCC2)nc2n(Cc3cccc4ccccc34)ccn12 [GSK2333389] | 0% | 0% | 0% | 20% | 7% | 21% | 0% | 0% | 8% | 0% | 0% | 14% | 0% | 8% | 5% | 9% | 10% | 0% | 11% | 5%
2 | Cc1nnc(-c2ccc3occ(-c4ccc(C(C)O)cc4)c3c2)o1 (centres unmarked) | 7% | 19% | 36% | 18% | 11% | 0% | 28% | 0% | 0% | 0% | 0% | 30% | 0% | 52% | 3% | 0% | 9% | 15% | 12% | 13%
3 | COc1cc2ncn(-c3cc(OCc4sccc4Cl)c(C(N)=O)s3)c2cc1OC [GSK448459] | 0% | 0% | 0% | 13% | 0% | 26% | 32% | 0% | 0% | 0% | 0% | 0% | 0% | 2% | 0% | 11% | 3% | 9% | 6% | 0%
4 | Cc1c(Cn2c(C)nn3c(=O)cc(N4CCOC(C)C4)nc23)cccc1C(F)(F)F (centres unmarked) [GSK2344444] | 0% | 1% | 0% | 7% | 0% | 24% | 34% | 0% | 0% | 5% | 0% | 3% | 0% | 0% | 3% | 0% | 10% | 46% | 0% | 0%
5 | O=C(Nc1cccc(-c2nn3ncccc3c2-c2ccnc(Nc3cccc(C(F)(F)F)c3)n2)c1)c1c(F)cccc1F [GSK299495] | 0% | 4% | 0% | 14% | 0% | 0% | 99.1% | 18% | 41% | 0% | 0% | 8% | 0% | 11% | 54% | 49% | 29% | 0% | 14% | 9%
6 | CC(C)Oc1ccc2c(-c3ccnc(Nc4ccc(N5CCN(C)CC5)cc4)n3)cnn2n1 [GW696155] | 74% | 99.5% | 94.5% | 61% | 61% | 91.6% | 50% | 0% | 48% | 0% | 33% | 1% | 0% | 11% | 7% | 9% | 9% | 0% | 13% | 26%
7 | Cc1cn2c(=O)cc(N3CCOCC3)nc2n1Cc1cccc(Cl)c1Cl [GSK2334006] | 12% | 0% | 12% | 20% | 36% | 0% | 45% | 2% | 51% | 21% | 0% | 19% | 0% | 10% | 7% | 21% | 16% | 7% | 17% | 19%
8 | Fc1ccc(-c2nn3c(OCC(F)(F)F)cccc3c2-c2ccncc2)cc1 [GW514784] | 0% | 18% | 0% | 3% | 0% | 10% | 20% | 0% | 8% | 7% | 24% | 3% | 0% | 11% | 0% | 13% | 16% | 0% | 6% | 1%
9 | NS(=O)(=O)CCc1cccc(Nc2nccc(-c3c(-c4cccc(NC(=O)c5c(F)cccc5F)c4)nn4ccccc34)n2)c1 [GSK336735] | 11% | 4% | 12% | 20% | 0% | 12% | 100% | 0% | 69% | 71% | 30% | 45% | 0% | 48% | 8% | 60% | 26% | 18% | 0% | 11%
10 | O=C(NCCNc1ccnc(Nc2ccc(F)cc2)n1)Nc1ccccc1F [GSK1379880] | 0% | 0% | 0% | 15% | 6% | 12% | 22% | 0% | 19% | 0% | 0% | 6% | 0% | 0% | 2% | 21% | 38% | 0% | 0% | 0%
